Laboratory results as given in PubChem BioAssay AID1117319 (Southern Research Institute, 2015).
The campaign covered roughly 260,000 compounds. About 1,500 (0.58%) were called active. Inconclusive results (about 5%) are left out.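 The calls were made as follows: active = inhibition above a set limit at one or more doses, reproduced on every date tested; inconclusive = results disagree between test dates, or hit never tested in dose response; inactive = the rest.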 These entries were drawn from the full list. Measured potencies and affinities stand elsewhere.

Target: Virion infectivity factor (Human immunodeficiency virus type 1 group M subtype B (isolate BH10)) + Virion infectivity factor (Human immunodeficiency virus type 1 group M subtype B (isolate BRU/LAI)) + Virion infectivity factor (Human immunodeficiency virus type 1 group M subtype B (isolate PCV12)) + Virion infectivity factor (Human immunodeficiency virus type 1 group M subtype B (isolate HXB2)) + DNA dC->dU-editing enzyme APOBEC-3G (Homo sapiens) (UniProt P69720+P69721+P69722+P69723+Q9HC16)
Experiment: HIV-1 Vif–A3G interaction blockers – biochemical, TR-FRET, GST-Vif 1-94, biotin-A3G peptide, dose response retest, primary screen (AID 1117319);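 also: Vif residues 1-94 fused to GST binding biotinylated APOBEC3G peptide 110-148; 0% = full assay without inhibitor and 100% = GST in place of GST-Vif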
Conditions: TR-FRET GST-Vif / biotin-A3G peptide binding; stronger effect = higher value

inhibition, inactive:
NS(=O)(=O)c1ccc(NC(=O)NC2CCCCC2)cc1 1.56%
CSc1oc(-c2ccco2)nc1S(=O)(=O)c1ccc(F)cc1 9.31%
CSc1oc(-c2ccco2)nc1S(=O)(=O)c1ccc(Br)cc1 6.37%
Cc1ccc2nc3sc(C(=O)Nc4ccc(N5CCOCC5)cc4)c(N)c3cc2c1 12.2%
NC(=O)c1ccc(OCC(F)(F)F)nc1 -12.4%
O=C(NC(=S)N1CCN(c2ccc([N+](=O)[O-])cc2)CC1)c1ccccc1Cl 0.79%
C[C@@H]1CCCCO[C@H](CN(C)C(=O)Nc2cccc3ccccc23)[C@@H](C)CN([C@H](C)CO)C(=O)c2cc(N(C)C)ccc2O1 4.84%
Cc1c(/C=N/Nc2ccc(F)cc2)c(O)n(C)c(=O)c1C#N 12.3%
CC(=O)N=Cc1c(C)c(C#N)c(=O)n(C)c1O 6.56%
O=C(C1CCN(S(=O)(=O)c2ccc3c(c2)OCCO3)CC1)N1CCc2ccccc21 24.2%
CNS(=O)(=O)c1cc(O)c2c(S(=O)(=O)NC)cccc2c1 1.99%
Oc1ccc(Cl)cc1N=Nc1ccccc1 0.9%
COc1ccccc1C(=O)NCCC(=O)Nc1ccc(S(=O)(=O)N2CC(C)CC(C)C2)cc1 (stereo not drawn) -5.91%
CC(C)OC(=O)CSc1nnc(Cc2ccccc2)n1C 1.42%
Cc1cc([N+](=O)[O-])cc2ncccc12 22.2%
Cc1ccc([N+](=O)[O-])cc1S(=O)(=O)Nc1ccccn1 11.9%
CC1(C)CC(=O)C2=C(C1)Nc1cc(C(=O)c3ccccc3)ccc1NC2c1ccccn1 (stereo not drawn) 1.75%
O=[N+]([O-])c1ccc(Cl)c2c1C1C=CCC1C(c1ccccn1)N2 (stereo not drawn) -2.51%
CN(C)C(=O)c1ccc2c(c1)C1C3CCC(C3)C1C(c1ccccc1)N2 (stereo not drawn) -2.04%
O=C(O)c1cc(-c2ccccn2)n[nH]1 -8.59%
COc1ccc(OC)c(C2Nc3c(Cl)ccc(C(=O)O)c3C3C=CCC32)c1 (stereo not drawn) -11.5%
O=C(O)c1ccc2c(c1)C1C=CCC1C(c1cc3c(cc1Br)OCO3)N2 (stereo not drawn) -3.12%
Cc1c(CNCCc2ccccc2Cl)c(C(=O)O)c(C)n1-c1ccccc1 -7.23%
Cc1ccc(C(=O)NC(=S)Nc2cccc(-c3nc4ccccc4s3)c2)cc1 9.8%
CSCCC(NS(=O)(=O)c1ccccc1F)C(=O)NCC(C)(C)N1CCOCC1 (stereo not drawn) 1.29%
O=C(OCc1nc2ccsc2c(=O)[nH]1)c1ccc(Cl)s1 11.9%
CCCCN(C(=O)C(C)(C)Oc1ccc(Cl)cc1)c1c(N)n(CCC)c(=O)[nH]c1=O -3.39%
CC(C)CN(CC(C)C)C(=O)Nc1cccc([N+](=O)[O-])c1 0.14%
CCC(C)NC(=O)CSc1nnc(-c2cc(OC)c(OC)c(OC)c2)c(-c2cc(OC)c(OC)c(OC)c2)n1 (stereo not drawn) 2.7%
NC(=O)NC(=O)CN1C(=O)NC2(CCOc3ccccc32)C1=O (stereo not drawn) 5.28%
N=C1C(c2ccccc2)=C(O)CN1c1cccc(O)c1 10.9%
Cc1ccc2c(c1)[C@H]1OCC[C@H]1[C@@H](c1ccncc1)N2 27.8%
O=C1CSc2ccc(C(=O)O)cc2N1 10.3%
CC1Cc2cc(C(=O)O)ccc2O1 (stereo not drawn) -3.49%
COC(=O)c1ccc(C2Nc3ccc(/C(C)=N/NC(=O)C(OC)c4ccccc4)cc3C3C=CCC32)cc1 (stereo not drawn) 11.3%
CCc1ccc2oc(=O)cc(CN3CCN(CCO)CC3)c2c1 4.78%
CC/C(=N\Nc1ccc([N+](=O)[O-])cc1[N+](=O)[O-])c1ccc(O)cc1 -6.92%
COc1ccc(-c2nn3c(-c4ccccn4)nnc3s2)cc1OC 12.7%
COc1cccc(-c2nnc3sc(-c4ccccn4)nn23)c1 -11.4%
COC(=O)c1cc(C)ccc1/C=C1/Cc2c(C)cc(C)cc2C1=O -4.06%
CC1CC1C(=O)OCC(=O)Nc1ncc(Cl)cc1Cl (stereo not drawn) 6.04%
CCCc1cc(=O)n2[nH]c(C)c(-c3ccccc3OC)c2n1 -0.45%
CCc1cc(=O)n2[nH]c(C)c(-c3ccc(OC)cc3)c2n1 -3.08%
COc1ccc(S(=O)(=O)N2CCC(C(=O)NCCC(=O)NCc3cccnc3)CC2)cc1 -0.14%
Cc1noc(C)c1CCC(=O)Nc1cc(C(=O)O)ccc1Cl 4.29%
Cc1ccc(NC(=O)CN2C(=O)N/C(=C/c3ccc4c(c3)OCCO4)C2=O)cc1 -0.54%
Cc1ccc(NC(=O)CN2C(=O)N/C(=C/c3ccc(C)o3)C2=O)cc1 30.9%
N=C1/C(=C\c2ccc(SCc3ccccc3)o2)C(=O)N=C2SC=NN12 1.67%
CCC1=NN2C(=N)/C(=C\c3cccn3-c3ccc(C)c(C)c3)C(=O)N=C2S1 2.9%
N=C1/C(=C\c2ccc(OC(=O)c3ccco3)cc2)C(=O)N=C2SC=NN12 2.2%
CC1=NN2C(=N)/C(=C\c3ccc(SCc4ccccc4)o3)C(=O)N=C2S1 26.3%
CCC1=NN2C(=N)/C(=C/c3c(C)nn(-c4ccccc4)c3Cl)C(=O)N=C2S1 6.74%
CCCC1=NN2C(=N)/C(=C\c3cc(C)n(-c4cccc(C)c4)c3C)C(=O)N=C2S1 -10.2%
N=C1/C(=C\c2ccc(SCc3ccccc3)o2)C(=O)N=C2SC(CC(=O)N3CCOCC3)=NN12 18.9%
CCC1=NN2C(=N)/C(=C\c3cccn3-c3ccc(Cl)cc3)C(=O)N=C2S1 0.75%
CCn1c(C(=O)O)c(S(=O)(=O)c2ccc(Cl)cc2)c2ccccc21 -1.5%
Nc1nnc(SCC(=O)OCc2ccccc2)s1 11.6%
COc1ccc(CCNC(=O)CN2C(=O)NC(c3ccccc3)(c3ccccc3)C2=O)cc1 2.71%
